In the library only some 7.5% were active in any assay of this set; here they are far more common.
SMN2 splice enh: SMN2 splice variant enhancement | HEK293 SMN2-luciferase splicing reporter, luminescence, 30-36 h | Potency, µM (series often up to 46.1 µM), for the others: at the top dose activity change, positive = activation, usual class: activators | 210,000 compounds, 2.8% hits | AID 1458; further: % of control where 0% means no effect; nearly all actives have a fitted effect of over 55% in size
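HEK293 cells carry an SMN2 minigene-luciferase reporter in which exon 7 inclusion puts luciferase in frame. Cells were seeded at 2000 cells/well, attached for 10-12 hours, then exposed to compounds for 30-36 hours at 37C before ONE-Glo luminescence.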
Luc counter: Kinase-Glo luciferase inhibition (counter-screen); Q27757; Kinase-Glo luciferase, ATP luminescence, 8 min; Potency, µM (doses to about 38.3 µM), for inactives: at the highest dose activity change, negative = inhibition, actives largely listed as inhibitors; 200,000 compounds, 0.28% hits; AID 1379; further: on the % scale 0 is the no-effect control and ±100 the full control effect; nearly all actives have a fitted effect of over 60% in size
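Compound is pinned into ATP-containing buffer (10 uM ATP, imidazole pH 7.2, 7 mM MgCl2). Kinase-Glo luciferase reagent is then added. Light output is recorded following an 8-min room-temperature incubation.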
NPC1 promoter act: activators of NPC1 promoter; Huh7 NPC1 promoter luciferase reporter, 24 h; Potency, µM (top dose mostly 9.22 µM), for inactives: at the highest dose activation, most hits filed as activators; 320,000 compounds, 2.4% hits; AID 485313; further: % of control where 0% means no effect; nearly all actives have a fitted effect of over 60% in size
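Luminescence read-out of NPC1 promoter-driven luciferase in stably transfected Huh7 cells; compounds delivered in DMSO and left 24 h at 37C, 5% CO2, qHTS titration format.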
Rab9 prom act: Rab9 promoter activation. Huh7 Rab9 promoter-luciferase reporter, luminescence, 24 h. 320,000 compounds, 2.8% hits. Potency, µM (highest dose often 9.22 µM), for the others: top-dose activation, negative = inhibition, actives largely listed as activators. AID 485297; further: % of control where 0% means no effect; nearly all actives have a fitted effect of over 60% in size
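Using Huh7 cells stably transfected with Rab9 promoter–luciferase, compounds were incubated 24 h at 37 °C, 5% CO2; luciferase luminescence was read 10 min after reagent addition.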
FLuc counter: firefly luciferase modulation, counter-screen for miR-21 project | P08659 | purified FLuc, Km substrates, luminescence inhibition | Potency, µM (highest dose often 57.5 µM), for inactives: at the top dose activity change, negative = inhibition, hits mostly inhibitors | 360,000 compounds, 6.9% hits;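 further: plate controls were vehicle for no effect and reference inhibitor for full effect; nearly all actives have a fitted effect of over 55% in size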
Target sequence (P08659 whole entry, looked up): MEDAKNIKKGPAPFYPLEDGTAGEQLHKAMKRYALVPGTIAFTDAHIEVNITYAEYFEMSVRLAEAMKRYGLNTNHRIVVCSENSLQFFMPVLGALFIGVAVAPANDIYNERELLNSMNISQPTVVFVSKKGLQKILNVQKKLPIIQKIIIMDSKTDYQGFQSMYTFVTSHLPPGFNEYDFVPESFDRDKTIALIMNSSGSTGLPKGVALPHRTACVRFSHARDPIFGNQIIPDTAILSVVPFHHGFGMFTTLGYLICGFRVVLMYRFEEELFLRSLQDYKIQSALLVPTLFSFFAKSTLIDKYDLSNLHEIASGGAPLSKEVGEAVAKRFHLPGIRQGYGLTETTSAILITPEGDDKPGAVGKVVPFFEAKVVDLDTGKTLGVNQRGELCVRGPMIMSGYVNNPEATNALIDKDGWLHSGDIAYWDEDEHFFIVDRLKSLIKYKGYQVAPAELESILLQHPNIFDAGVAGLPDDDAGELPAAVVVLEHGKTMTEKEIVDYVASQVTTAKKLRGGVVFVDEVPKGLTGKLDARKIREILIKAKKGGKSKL
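Biochemical qHTS of compounds, final roughly 60 µM downward over six points, against 10 nM purified firefly luciferase using Km concentrations of substrates (10 uM D-luciferin, 10 uM ATP) in Tris acetate pH 7.5 buffer; luminescence output.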
ELG1 genotoxic: inducers of genotoxicity in HEK293T ELG1-luciferase cells. HEK293T ELG1-luciferase reporter, luminescence, 16 h. Potency, µM (highest dose often 46 µM), for the others: at the highest dose activity change, positive = activation, hits mostly activators. AID 504466. 330,000 compounds, 1.3% hits; further: % of control where 0% means no effect; nearly all actives have a fitted effect of over 60% in size
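ELG1-luciferase HEK293T cells, 2,000/well; compound pinned in; 16 hr, 37 °C, 5% CO2; ONE-Glo, 30 min RT; luminescence on CCD imager.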
Starred values were filed as active, the others as inactive; ? = inconclusive; / = no result given; ! = a repeat was not active; [ ] = another dose, or the depositor's remark. The call rests on the fitted dose curve; in most records, active means well fitted curve in the direction sought with a large enough effect; inconclusive means small, poorly fitted or top-dose-only effect, or another doubt; inactive means no such curve, though single readings can be large; an effect the other way counts as inactive or inconclusive. Potency means the concentration at half of the fitted maximal effect.

SMILES	SMN2 splice enh	Luc counter	NPC1 promoter act	Rab9 prom act	FLuc counter	ELG1 genotoxic
CS(=O)(=O)c1ccc2nc(NC(=O)c3cccc(Cl)c3)sc2c1	/	/	17.4%	1.2%[1.84 µM]	?	11.7%
CCc1ccccc1NC(=O)CCNS(=O)(=O)c1ccc2c(c1)CCCC(=O)N2	/	/	/	/	-1.9%	/
Cc1ccc2c(Cl)c(C(=O)NCCc3ccccc3)sc2c1	15.8µM*	-0.9%	3.55µM*	2.51µM*	6.01µM*	?
FCCCOc1ccc(-c2nccc(-c3ccccn3)n2)cc1	/	/	-1.1%	-0.8%	19µM*	?
COc1ccccc1C(=O)Nc1nnc(S(=O)(=O)N2CCCCCC2)s1	/	/	-2.1%	-1.0%	10.7µM*!	-1.1%
C=CCn1c(CNS(=O)(=O)c2ccc(Br)cc2)n[nH]c1=S	/	/	-1.4%	8.9%	-1.2%	-9.3%
NC(=O)COC(=O)c1sc2ccccc2c1Cl	11.5%	-1.7%	4.1%	-1.0%	?	0.8%
COc1ccc(OC)c(NC(=O)NCc2cccnc2)c1	/	/	-2.6%	3.4%	5.4%	0.4%
Cc1cc(/C=N/NC(=O)c2cccs2)c(C)n1-c1ccccc1	?	-3.3%	0.631µM*	0.794µM*	0.0849µM*	?
O=C(COC(=O)/C=C/c1cccc(F)c1)NC(=O)NCc1ccccc1	/	/	/	/	/	3.2%
COc1ccc(OCCC(=O)OCC(=O)NCc2ccc(F)cc2)cc1	2.7%	1.0%	-4.6%	-6.0%	-12.2%	-0.4%
COc1ccc(Br)c2c1-c1nc(NC(=O)c3ccc(F)cc3)sc1C2	-2.5%	/	/	/	-4.5%	/
Cn1c(=O)n(CCOc2ccc([N+](=O)[O-])cc2)c2ccccc21	/	/	15.4%	11.1%	?	8.1%
C[C@H](CO)N1C[C@H](C)[C@@H](CN(C)C(=O)Nc2ccc3c(c2)OCO3)Oc2ccc(NC(=O)Nc3ccc4c(c3)OCO4)cc2C1=O	/	/	/	/	/	3.1%
CN(C)Cc1c(O)ccc2c1O/C(=C\C=C\c1ccccc1)C2=O	/	/	-0.4%	1.1%	13.5µM*	-8.9%
O=C(NCCc1ccccc1)c1ccncc1	8.2%	-3.8%	28.9%	3.55µM*	?	?
Cc1c(NC(=O)c2ccc3c(c2)C(=O)N(CC2CCCO2)C3=O)cccc1C(=O)O (stereo not drawn)	15.2%	1.2%	-2.6%	1.3%	15.1µM*	2.3%
CCN(C(=O)c1cccn(Cc2cccc(Cl)c2)c1=O)c1ccccc1	/	/	/	/	3.2%	/
Cc1ccc(N(Cc2ccccc2)C(=O)c2cc(S(=O)(=O)N3CCOCC3)ccc2F)cc1	/	/	-1.9%	0.5%	19µM*	0.0%
O=C(O)/C=C/C(O)c1ccc(Cl)cc1 (stereo not drawn)	-7.7%	-4.9%	3.9%[46.1 µM]	4.4%[46.1 µM]	26.9µM*	-3.6%
CCc1cccc(CC)c1NC(=O)C(Cc1ccccc1)NS(=O)(=O)c1cccc2nsnc12 (stereo not drawn)	-1.4%	/	/	/	-10.4%	/
CCN(CC(=O)Nc1ccc(NC(C)=O)cc1)C(=O)c1ccc(N2CCC(C)CC2)c([N+](=O)[O-])c1	/	/	-1.0%	-1.4%	16.9µM*	0.4%
COc1ccccc1C(=O)Nc1cccc(C(=O)c2ccccc2)c1	/	/	-2.4%	0.8%	16.9µM*	2.3%
O=C(N/N=C1/CCc2ccccc21)C1CC1	21.9%	-3.8%	7.4%	17.7%	?	?
Cc1ccc2nc(-c3ccc(NS(=O)(=O)c4ccc(F)c(F)c4)cc3)sc2c1	?	-2.7%	2.82µM*	1.58µM*	1.2µM*	?
SMILES	SMN2 splice enh	Luc counter	NPC1 promoter act	Rab9 prom act	FLuc counter	ELG1 genotoxic
COc1cccc2sc(N(Cc3cccnc3)C(=O)C3CCCCC3)nc12	/	/	/	/	-2.0%	/
c1ccc(OCCn2c(-c3ccco3)nc3ccccc32)cc1	13.0%	1.8%	17.9%	17.7%	?	6.2%
CCOC(=O)c1sc(NC(=O)c2ccccc2OC)nc1C	2.51µM*	10µM*	0.8%	27.7%	0.426µM*	1.84µM*
CC(=NCCCN(C)C)C1=C(O)c2ccccc2C1=O	-5.3%	2.4%	1.6%	9.2%	-14.8%	12.3%
CCS(=O)(=O)c1ccc2oc(Nc3cc(Cl)ccc3OC)nc2c1	/	/	-2.4%	0.1%	?	9.5%
CN(Cc1nc2ccccc2n1C)c1ccccc1	/	/	-0.3%	5.2%	-12.9%	4.4%
Cc1ccc(N2CCN(C(=O)c3nn(C)c4c3CSc3ccccc3-4)CC2C)cc1 (stereo not drawn)	/	/	/	/	2.3%	/
Cc1ccccc1OCC(=O)OCC(=O)Nc1ccc2c(c1)OCCO2	/	/	-1.2%	-0.5%	/	0.6%
Cc1ccc(CNc2ccc3c(c2)OCO3)c(C)c1	5.3%	-2.2%	/	/	21.3µM*	/
CCn1cc(/C=C(\NC(=O)c2ccc(OC)c(OC)c2)C(=O)NCCCn2ccnc2)c2ccccc21	5.6%	/	/	/	3.0%	/
COc1cccc2c(C)cc3nnc(SCC(=O)Nc4ccc(C)cc4)n3c12	/	/	/	/	-15.2%	/
Cc1ccc(Cn2c(C(=O)Nc3ccc(Cl)cc3)cc3sccc32)cc1	15.0%	/	/	/	-2.6%	/
Cc1noc(C)c1S(=O)(=O)N(C)C[C@H]1Oc2ccc(NC(=O)CCC(F)(F)F)cc2C(=O)N([C@H](C)CO)C[C@@H]1C	/	/	/	/	/	3.5%
CCOC(=O)c1cc2c(nc1N)CCCC2	/	/	0.1%	7.0%	-2.7%	-0.1%
COC(=O)c1ccc(COc2ccc3c(C)c(C)c(=O)oc3c2C)o1	15.8%	-1.1%	?	?	4.78µM*	6.8%
Cc1ccc(C(=O)N/N=C2\CCc3ccccc32)c(C)c1	0.794µM*	0.1%	?	2.24µM*	4.78µM*	2.31µM*
Cc1ccc(Cl)cc1NC(c1ccc(F)cc1)c1nnc(-c2ccccc2)o1 (stereo not drawn)	/	/	/	/	-15.3%	/
CC(C)(C)C1CCc2c(sc3ncn(N)c(=N)c23)C1 (stereo not drawn)	/	/	-1.9%	-2.4%	-2.7%	-10.0%
O=C(Nc1nnc(S(=O)(=O)N2CCOCC2)s1)c1cccc(F)c1	/	/	?	?	15.1µM*!	-1.7%
COc1ccc(-c2nc3ccc([N+](=O)[O-])cc3o2)cc1	11.2µM*	-6.0%	1.58µM*	1.12µM*	0.757µM*	6.51µM*
CCOC(=O)c1sc(NC(=O)CSc2nc3c(cc2C#N)CCCCC3)c(C#N)c1C	4.3%	-1.1%	29.3%	17.6%	-6.0%	-3.9%
Cc1ccc(-c2nc(-c3nccc4ccccc34)oc2-c2ccccc2)cc1	3.55µM*	-14.9%[7.66 µM]	?	3.16µM*	3.01µM*	?
Cc1sc(NC(=S)NC(=O)C(C)(C)C)c(C(N)=O)c1C	?	-0.1%	?	?	4.78µM*	?
CN1[C@@H]2CC[C@@H]1CC(OC(=O)[C@H](CO)c1ccccc1)C2 (stereo partly drawn)	/	4.2%[39.9 µM]	/	/	/	/
CCOc1ccc(-c2c(=O)n(OCc3nc4ccccc4[nH]3)c3ccccc3[n+]2[O-])cc1	/	/	-3.1%	20.5%	16.9µM*	-1.8%
